Some test systems named below: HCT-15 colon; HT29 colon; SNB-19 CNS; U251 CNS; PC-3 prostate; UACC-62 melanoma; LOX IMVI melanoma; SK-MEL-28 melanoma; SK-MEL-2 melanoma; EKVX NSCLC; SN12C renal; UO-31 renal; TK-10 renal; ACHN renal; CAKI-1 renal; CCRF-CEM leukemia; MOLT-4 leukemia; SK-MEL-5 melanoma; A498 renal.
Assay in all cases: NCI-60 one-dose screen, 48 h (100 = growth as untreated, 0 = no growth, -100 = all killed)
Common to all, as to details: 10 µM unless noted

About 83,000 compounds went through this panel and 20% of them were active in at least one assay; those are over-represented in the sample as a whole.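 In brief: 96-well plates, 48 h treatment, single concentration, percent growth endpoint.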 A number with no mark means an inactive call. The source made the active and inactive calls. How the source made its calls: active means growth percent below 10; inactive means the rest.

Take `S=C(S)NCCc1c[nH]c2ccccc12`: the growth is 97.2% with HCT-15 colon; 110% in the experiment on HT29 colon; 96.3% in the experiment with SNB-19 CNS; 108% in the experiment on U251 CNS; 91.4% in the experiment with PC-3 prostate; 88.4% in the experiment on UACC-62 melanoma. For the same compound, the growth was 87.2% with LOX IMVI melanoma; 113% in the experiment on SK-MEL-28 melanoma; 99.6% with SK-MEL-2 melanoma; 100% in the experiment on EKVX NSCLC; 91.8% with SN12C renal; 62.8% with UO-31 renal. Moreover, the growth is 128% in the experiment with TK-10 renal; 101% in the experiment on ACHN renal; 81.2% with CAKI-1 renal; 81.5% in the experiment on CCRF-CEM leukemia; 93.6% in the experiment with MOLT-4 leukemia.

In the case of `N/C(=N\C(N)=N\c1nc2ccccc2s1)c1cccc(Br)c1`, the growth in the experiment on HCT-15 colon was 44.2%; with HT29 colon it was 104%; in the experiment with SNB-19 CNS, 90.9%; in the experiment with U251 CNS, 38.3%; with PC-3 prostate, 63.2%; in the experiment with SK-MEL-5 melanoma, 94.6%. Further, the growth in the experiment with UACC-62 melanoma was 84.7%; in the experiment with SK-MEL-28 melanoma it was 94.5%; with SK-MEL-2 melanoma it was 106%; in the experiment with EKVX NSCLC, 73.2%; in the experiment with SN12C renal, 50.7%; in the experiment with UO-31 renal it was 24.7%. Further, the growth with ACHN renal is 84.8%; in the experiment on CAKI-1 renal, 68.8%; in the experiment on CCRF-CEM leukemia, 55.8%; in the experiment with MOLT-4 leukemia it was 77.6%.

For the compound `C=CCn1c2ccccc2c2c3c(c4c5ccccc5n(CC=C)c4c21)C(=O)N(O)C3=O`, the growth is 35.5% in the experiment with HCT-15 colon; 19.2% in the experiment on HT29 colon; 36.1% with SNB-19 CNS; 11.5% in the experiment with U251 CNS; 21.8% with PC-3 prostate; -48.5% (active) in the experiment with SK-MEL-5 melanoma. Besides, the growth with LOX IMVI melanoma is -81.2% (active); in the experiment on SK-MEL-2 melanoma, 70.4%; with EKVX NSCLC it was 66%; in the experiment with SN12C renal it was 9.32% (active); in the experiment with UO-31 renal, -47% (active); with TK-10 renal it was 50.8%. Further, the growth with ACHN renal is -33.6% (active); in the experiment with CAKI-1 renal, -70.6% (active); with A498 renal, 23.7%; in the experiment on CCRF-CEM leukemia, 10.2%; with MOLT-4 leukemia, -10.4% (active).

Take `Cc1ccc2nc(-c3cc4c([nH]c5ccccc54)c(-c4ccc(F)c(F)c4)n3)[nH]c2c1`: the growth is 32.7% with HCT-15 colon; 18.7% in the experiment with HT29 colon; 112% in the experiment with SNB-19 CNS; 64% in the experiment on U251 CNS; 72.6% with PC-3 prostate; 61.1% with SK-MEL-5 melanoma. The growth was 90.4% in the experiment with UACC-62 melanoma; 101% in the experiment on SK-MEL-28 melanoma; 94% in the experiment on SK-MEL-2 melanoma; 81.8% with SN12C renal; 65.4% with UO-31 renal; 117% in the experiment on TK-10 renal. The growth in the experiment on ACHN renal was 85.9%; with CAKI-1 renal, 93.6%; in the experiment with A498 renal, 106%; with CCRF-CEM leukemia, 16.8%; in the experiment on MOLT-4 leukemia, 35.4%.

Consider `COc1cc(/C=C/C(=O)/C=C/c2cc(OC)c3c(c2)OCO3)cc2c1OCO2`, for which the growth in the experiment with HCT-15 colon was 69.1%; in the experiment on HT29 colon, 6.92% (active); in the experiment on SNB-19 CNS it was 80.3%; with U251 CNS, 45.1%; in the experiment with PC-3 prostate, 83.7%; in the experiment with SK-MEL-5 melanoma it was 80.9%. In addition, the growth was 75.1% in the experiment with UACC-62 melanoma; 119% in the experiment on SK-MEL-28 melanoma; 95.9% in the experiment on EKVX NSCLC; 85.4% in the experiment on SN12C renal; 88.1% with UO-31 renal; 136% in the experiment on TK-10 renal. Besides, the growth with ACHN renal was 102%; with CAKI-1 renal it was 92.6%; in the experiment on A498 renal, 117%; in the experiment with MOLT-4 leukemia, 91.2%.

In the case of `Cc1nc2ncccc2nc1Nc1ccc(S(=O)(=O)Nc2cncs2)cc1`, the growth with HCT-15 colon was 115%; with HT29 colon, 101%; with SNB-19 CNS, 111%; with U251 CNS, 97.7%; in the experiment on PC-3 prostate it was 86.6%; in the experiment on SK-MEL-5 melanoma it was 101%. Further, the growth with UACC-62 melanoma was 88.8%; with SK-MEL-2 melanoma it was 103%; with EKVX NSCLC it was 88.2%; in the experiment on SN12C renal, 82.7%; in the experiment with UO-31 renal it was 58.8%; in the experiment on TK-10 renal, 101%. In addition, the growth in the experiment on ACHN renal is 99.7%; in the experiment on CAKI-1 renal, 84.1%; with A498 renal, 118%; with CCRF-CEM leukemia it was 100%; in the experiment on MOLT-4 leukemia, 99.4%.

As to `COc1ccc(-c2nc(N3CCCC3=O)sc2Br)cc1OC`, the growth in the experiment with HCT-15 colon was 89.8%; in the experiment on HT29 colon, 82.7%; in the experiment with SNB-19 CNS, 93.8%; in the experiment on U251 CNS, 96.7%; in the experiment on PC-3 prostate, 101%; with SK-MEL-5 melanoma, 89.8%. Besides, the growth is 90% in the experiment with UACC-62 melanoma; 102% with SK-MEL-28 melanoma; 86.5% in the experiment with SK-MEL-2 melanoma; 104% in the experiment with SN12C renal; 93.6% with UO-31 renal; 94.1% in the experiment on TK-10 renal. For the same compound, the growth is 93% with ACHN renal; 99.4% in the experiment on CAKI-1 renal; 88.3% in the experiment on A498 renal; 96.4% in the experiment with CCRF-CEM leukemia; 93.8% with MOLT-4 leukemia.

As for `COc1ccc(C2C=C(c3ccc(N)cc3)N=C3SC=CN32)cc1OC` (stereo not given), the growth in the experiment with HCT-15 colon is 101%; with HT29 colon, 103%; with SNB-19 CNS, 102%; in the experiment with U251 CNS, 98.5%; in the experiment on PC-3 prostate, 91.4%; with SK-MEL-5 melanoma, 103%. The growth with UACC-62 melanoma was 112%; in the experiment on SK-MEL-28 melanoma it was 113%; in the experiment on SK-MEL-2 melanoma, 108%; in the experiment with SN12C renal, 105%; in the experiment with UO-31 renal it was 82.2%; in the experiment on TK-10 renal, 98.1%. Besides, the growth is 99.9% in the experiment on ACHN renal; 101% in the experiment with CAKI-1 renal; 108% with A498 renal; 97.7% with CCRF-CEM leukemia; 90.6% in the experiment with MOLT-4 leukemia.

Take `CC(C)(C)c1[nH]nc2c1C(c1cc3ccccc3[nH]c1=O)Nc1cc(C(=O)Nc3ccc(Cl)cc3)ccc1N2` (stereo not given): the growth is 98.8% in the experiment with HCT-15 colon; 91.3% in the experiment with HT29 colon; 90.5% with SNB-19 CNS; 60.5% in the experiment on U251 CNS; 61.4% in the experiment with PC-3 prostate; 70.2% in the experiment on SK-MEL-5 melanoma. The growth with UACC-62 melanoma was 73.1%; in the experiment with SK-MEL-28 melanoma it was 81.7%; in the experiment with SK-MEL-2 melanoma, 77.9%; with SN12C renal, 71.1%; with UO-31 renal, 83.8%; with TK-10 renal, 105%. Also, the growth with ACHN renal is 84.2%; in the experiment with CAKI-1 renal, 94.9%; with A498 renal, 66.3%; with MOLT-4 leukemia it was 18.5%.
